Shown are actives, neighbours in structure and some others; about 32% of the full set was active somewhere.
CYP2C19 activ: cytochrome P450 2C19 (human) activation; P33261; recombinant CYP2C19, luciferin-H EGE luminescence; active compounds read high; 0 = fully inhibited enzyme, 1 = untreated enzyme; 96,000 tested, under 10 active; activation factor at 5 µM;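 active means activation factor of at least 2 at 5 µM in the primary screen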;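 further: 0 = wells with 2.5 mM tranylcypromine and 1 = vehicle-only wells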
CYP2C19 inhib: human CYP2C19 inhibition; CYP2C19 Supersomes, luciferin-H EGE luminescence, 30 min; AID 778; 21% of 96,000 active; inhibition, % at 5 µM; P33261;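 active means CYP2C19 inhibition above a set limit at 5 µM in the primary screen, cut at about 50% in these data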;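 further: plate controls were negative control wells for no effect and 2.5 mM tranylcypromine positive control for full effect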
CYP2C9 inh: blocks human cytochrome P450 2C9; P11712; CYP2C9 Supersomes, luciferin-H conversion, luminescence; inhibition, % at 5 µM; 20% of 96,000 active;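 active means blocking of liver enzyme CYP2C9 beyond about 50% at 5 µM, limit read from the data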
Target sequence (P11712 whole entry, looked up): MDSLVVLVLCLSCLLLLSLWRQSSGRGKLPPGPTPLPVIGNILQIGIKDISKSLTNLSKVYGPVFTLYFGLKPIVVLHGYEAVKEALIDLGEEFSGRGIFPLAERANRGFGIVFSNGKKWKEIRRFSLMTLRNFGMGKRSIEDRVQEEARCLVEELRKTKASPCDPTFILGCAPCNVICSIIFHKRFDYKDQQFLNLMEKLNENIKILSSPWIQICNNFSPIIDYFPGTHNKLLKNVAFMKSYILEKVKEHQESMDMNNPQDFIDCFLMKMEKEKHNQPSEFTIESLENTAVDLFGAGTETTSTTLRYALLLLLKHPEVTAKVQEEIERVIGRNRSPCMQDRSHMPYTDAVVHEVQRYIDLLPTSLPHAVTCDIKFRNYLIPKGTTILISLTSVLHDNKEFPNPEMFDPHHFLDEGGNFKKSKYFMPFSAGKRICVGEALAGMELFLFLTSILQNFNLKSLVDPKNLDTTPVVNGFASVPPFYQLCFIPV
PostGolgi yeast: growth inhibition of a yeast mutant, post-Golgi transport screen; post-Golgi transport phenotypic cell assay; 0.9% of 98,000 active; AID 739; inhibition, % at 10 µM;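 further: yeast cells grown in 1536-well plates; yeast grown about 18 h at 30C before absorbance read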
CYP2C9 act: activators of human CYP2C9; activation factor at 5 µM; recombinant CYP2C9, luciferin-H conversion, luminescence; active compounds read high; factor 1 = untreated enzyme, 0 = blocked; 1.4% of 96,000 active; P11712;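 active means activation factor of 2 or more for CYP2C9 at a 5 µM dose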;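 further: 0 = sulfaphenazole-blocked wells and 1 = vehicle-only wells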
PostGolgi ctrl: yeast control strain growth, post-Golgi counter-screen; efflux-deficient yeast background strain, growth absorbance A615, 16 h; inhibition, % at 10 µM; 5% of 98,000 active
* hit, by the source's call; . = not tested or not shown. Unless noted, no stated cut-off is given here; in the data, active means inhibition above about 30%; inactive means the rest.

SMILES	CYP2C19 activ	CYP2C19 inhib	CYP2C9 inh	PostGolgi yeast	CYP2C9 act	PostGolgi ctrl
Cn1nc(C(=O)N2CCCC2)c2ccccc2c1=O	1	-3	-6	-3	1.1	30*
Cc1ccc(NC(=O)Cn2nc(C(F)(F)F)c3c2CCC3)cc1	0.5	50*	6	-2	0.9	8
CCCCn1c(NC(=O)c2ccccc2Cl)c(C#N)c2nc3ccccc3nc21	0.9	9	36	33*	0.6	18
COc1cc(CNC(=O)c2ccc(Cn3nc(C)c(Cl)c3C)o2)cc(OC)c1	0.4	62*	-21	-4	1.2	21
N#Cc1c(NC(=O)CSc2nc(N)cc(=O)[nH]2)sc2c1CCCCCC2	0.4	58*	30	-2	0.7	-2
CCCCn1c(C(C)NC(=O)CC)nc2ccccc21 (stereo not given)	1	-3	-4	0	1	-3
CC(C)C(=O)N1CCN(c2nc(-c3ccccc3)c3c(c2C#N)CCCC3)CC1	0	98*	94*	6	0.1	22
Cc1ccc(N/C=C/C(=O)C(C)(C)C)c(O)c1	0.9	14	39	5	0.6	13
O=C(Nn1nnnc1Nc1ccccc1)C12CC3CC(CC(C3)C1)C2	0.3	71*	33	22	0.7	12
CN(C)CCCn1c(SCC(=O)Nc2sc3c(c2C#N)CCCC3)nnc1-c1ccncc1	0.9	13	7	-1	0.9	3
CCN(CC)S(=O)(=O)c1ccc(C(=O)Oc2ccc3c(c2)OCO3)cc1	1	-4	-1	11	1	10
O=C(Nn1cnnc1)c1cc2c(s1)CCCCC2	0.3	72*	16	-2	0.8	3
CC(C)CCNC(=O)C(C)N(Cc1ccc(F)cc1)C(=O)c1ccc(CN2CCCCC2)o1 (stereo not given)	0.7	34	32	13	0.7	1
COC(=O)COc1ccc(S(=O)(=O)NCc2cccnc2)cc1C	0.6	39	2	2	1	1
Cc1ccc(-n2nnnc2SCC(=O)N2CCc3ccccc3C2)c(C)c1	1	1	-100	-2	2*	25
O=C(NCCCn1ccnc1)c1cccc(S(=O)(=O)Nc2ccccc2F)c1	0.4	61*	100*	1	0	-11
COc1ccc(NC(=O)CCn2cccc2)cc1	0.5	51*	3	-8	1	10
O=C(NCc1ccco1)C1CCN(S(=O)(=O)N2CCC3(CC2)OCCO3)CC1	0.9	8	84*	-4	0.2	1
O=C(COc1ccccc1Cl)NCCCN1CCOCC1	0.4	57*	3	6	1	16
CCOC(=O)c1sc(NC(=O)c2cc3n(n2)C(C(F)(F)F)CC(c2ccccc2)N3)c(C(=O)OCC)c1C (stereo not given)	0.9	6	27	0	0.7	1
COc1cccc(C2C(C#N)=C(N)OC(C(C)(C)C)=C2C#N)c1 (stereo not given)	0.2	85*	94*	8	0.1	10
O=C(NCc1ccc2c(c1)OCO2)c1cccc(S(=O)(=O)N2CCOCC2)c1	0.9	14	35	-6	0.6	9
O=C(O)c1ccc(Br)c(S(=O)(=O)N2CCCC2)c1	0.9	8	3	12	1	10
COc1cc(/C=N/NC(=O)c2cccc([N+](=O)[O-])c2)ccc1OCc1ccccc1	.	.	.	-5	.	-4
N#CC1=C(N)Oc2c(ccc3ccccc23)C1c1cccs1 (stereo not given)	0.5	46	54*	1	0.5	26
SMILES	CYP2C19 activ	CYP2C19 inhib	CYP2C9 inh	PostGolgi yeast	CYP2C9 act	PostGolgi ctrl
C/C(=C\C(=O)c1ccccc1)NNc1nc2ccccc2s1	0.4	61*	42	-26	0.6	13
COc1ccc(-n2c(NC(=O)c3ccco3)c(C#N)c3nc4ccccc4nc32)cc1	0.9	6	48	6	0.5	9
Cn1c(Cc2ccc3c(c2)OCO3)nnc1SCC(=O)N1CCc2ccccc2C1	0.6	42	11	0	0.9	2
COc1ccc(-c2cc(C(=O)Nc3cc(C)n(Cc4ccc(Cl)cc4)n3)no2)cc1OC	1	2	-1	-2	1	4
CC1(C)Cc2ccccc2-c2nnc(SCc3ccc(C#N)cc3)n21	0.6	45	36	19	0.6	20
Cc1ccc(-n2ncc3c(N4CCN(c5ccccc5)CC4)ncnc32)c(C)c1	1	-5	-1	-2	1	17
COc1ccc(N2CCN(C(c3ccccc3)c3nnnn3Cc3ccc(F)cc3)CC2)cc1 (stereo not given)	0.4	64*	40	-2	0.6	34*
